Sampled rows, rich in hits. Any-hit rate of the full collection: about 7.5%.
ELG1 genotoxic – inducers of genotoxicity in HEK293T ELG1-luciferase cells | HEK293T ELG1-luciferase reporter, luminescence, 16 h | Potency, µM (highest dose often 46 µM), for inactives: top-dose activity change, positive = activation, hits mostly activators | 330,000 tested, 1.3% active | AID 504466; note: % of control where 0% means no effect; nearly all actives have a fitted effect of over 60% in size
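16 hr compound incubation (37 °C, 5% CO2) of HEK293T cells carrying luciferase-tagged ELG1; luciferase then measured by ONE-Glo luminescence after 30 min at RT.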
NPC1 promoter act – NPC1 promoter activation. Huh7 NPC1 promoter luciferase reporter, 24 h. Potency, µM (titrated, usually from 9.22 µM), inactives show at the highest dose activation, most hits filed as activators. 320,000 tested, 2.4% active; note: % of control where 0% means no effect; nearly all actives have a fitted effect of over 60% in size
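Compounds in DMSO were transferred onto Huh7 NPC1-luciferase reporter cells pre-incubated 2 h; after 24 h at 37 °C, Amplite reagent was dispensed and luminescence recorded 10 min later.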
Luc counter – counter-screen: inhibitors of Kinase-Glo firefly luciferase; Potency, µM (titrated, usually from 38.3 µM), inactives show top-dose activity change, negative = inhibition, most hits filed as inhibitors; Kinase-Glo luciferase, ATP luminescence, 8 min; 200,000 tested, 0.28% active; Q27757; note: % is set by controls: 0 for no effect and ±100 for the full control effect; nearly all actives have a fitted effect of over 60% in size
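Kinase-Glo luciferase light output from ATP and luciferin was measured with 10 uM ATP, within the enzyme's linear range. Buffer: 50 mM imidazole pH 7.2, 50 mM KCl, 7 mM MgCl2, 0.01% Tween 20, 0.05% BSA; luminescence read after 8 min at ambient temperature.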
FLuc counter – firefly luciferase modulation, counter-screen for miR-21 project; AID 588342; purified FLuc, Km substrates, luminescence inhibition; P08659; Potency, µM (top dose mostly 57.5 µM), without a hit: at the highest dose activity change, negative = inhibition, usual class: inhibitors; 360,000 tested, 6.9% active;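 note: plate controls were vehicle for no effect and reference inhibitor for full effect; nearly all actives have a fitted effect of over 55% in size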
Target sequence (P08659 whole entry, looked up): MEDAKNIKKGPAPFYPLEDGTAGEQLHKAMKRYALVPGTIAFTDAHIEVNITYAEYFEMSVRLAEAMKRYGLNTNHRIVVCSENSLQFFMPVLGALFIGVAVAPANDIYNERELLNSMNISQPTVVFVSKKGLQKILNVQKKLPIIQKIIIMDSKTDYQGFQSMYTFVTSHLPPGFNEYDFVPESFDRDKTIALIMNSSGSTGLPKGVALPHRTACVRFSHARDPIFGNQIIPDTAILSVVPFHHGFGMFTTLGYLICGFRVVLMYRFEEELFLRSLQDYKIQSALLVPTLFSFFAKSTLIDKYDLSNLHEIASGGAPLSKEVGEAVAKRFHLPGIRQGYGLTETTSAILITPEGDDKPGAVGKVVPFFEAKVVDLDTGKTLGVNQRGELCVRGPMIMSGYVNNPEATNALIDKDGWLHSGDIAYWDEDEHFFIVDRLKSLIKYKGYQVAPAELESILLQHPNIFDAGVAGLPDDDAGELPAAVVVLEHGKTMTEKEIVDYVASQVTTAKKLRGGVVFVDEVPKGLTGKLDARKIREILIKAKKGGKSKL
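Biochemical qHTS of compounds, final roughly 60 µM downward over six points, against 10 nM purified firefly luciferase using Km concentrations of substrates (10 uM D-luciferin, 10 uM ATP) in Tris acetate pH 7.5 buffer; luminescence output.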
Rab9 prom act – Rab9 promoter activation. Huh7 Rab9 promoter-luciferase reporter, luminescence, 24 h. Potency, µM (highest dose often 9.22 µM), for the others: top-dose activation, negative = inhibition, hits mostly activators. 320,000 tested, 2.8% active. AID 485297; note: % of control where 0% means no effect; nearly all actives have a fitted effect of over 60% in size
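Luciferase signal after 10 min detection reagent at ambient indicates Rab9 promoter upregulation; stably transfected Huh7 cells were treated 24 h with compound in DMSO at 37 °C, 5% CO2.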
SMN2 splice up – enhancers of SMN2 splice variant expression; HEK293 SMN2-luciferase splicing reporter, luminescence, 30-36 h; Potency, µM (highest dose often 46.1 µM), for the others: top-dose activity change, positive = activation, actives largely listed as activators; 210,000 tested, 2.8% active; note: % of control where 0% means no effect; nearly all actives have a fitted effect of over 55% in size
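HEK293 cells carry an SMN2 […]–luciferase reporter in which exon 7 inclusion puts luciferase in frame. Cells were plated 10-12 h before compound addition, then incubated 30-36 h at 37C. ONE-Glo luminescence was read; sodium butyrate at 4.5 mM final served as control.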
* hit, by the source's call; u = inconclusive; x = no result given; [ ] = another dose, or the depositor's remark. Calls come from the whole dose curve; as a rule, active = well fitted curve in the direction sought with a large enough effect; inconclusive = small, poorly fitted or top-dose-only effect, or another doubt; inactive = no such curve, though single readings can be large; an effect the other way counts as inactive or inconclusive. Potency is the fitted concentration of half-maximal effect.

SMILES	ELG1 genotoxic	NPC1 promoter act	Luc counter	FLuc counter	Rab9 prom act	SMN2 splice up
CC(C)CN(CC(C)C)C(=O)c1cc2c(=O)n3ccccc3nc2s1	-5%	-4%	x	-2%	0%	x
CN(C)C(CNC(=O)c1cc2ccccc2oc1=O)c1ccccc1 (configuration not stated)	u	3.5µM*	x	15µM*	u	x
CC1CCCCN1c1csc2ccc(F)cc2c1=O (configuration not stated)	x	x	x	7.6µM*	x	x
O=[N+]([O-])c1ccc(Nc2ccc(F)cc2)cc1	-2%	-1%	x	-3%	2%	x
CNc1ncncc1-c1ccc(C(=O)N(C)C)cc1	x	x	-1%	x	x	-2%
CCCCC(=O)NC(=S)Nc1cccc(C(=O)O)c1	9%	28%	-1%	24µM*	20%	x
O=C(O)c1cc(/C=C/c2ccc(N3CCOCC3)c([N+](=O)[O-])c2)nc2ccccc12	u	u	x	1.2µM*	u	x
O=C(CSc1ncccn1)N/N=C/c1ccc2c(c1)OCO2	u	26%	x	11µM*	u	x
Clc1cccc(Cl)c1COc1ccccc1CNn1cnnc1	-8%	13%	2%	-2%	-4%	-26%
Cc1cc(C(=O)Nc2nnc(C3CCCCC3)s2)cs1	u	u	-3%	-7%[2.3 µM]	1.6µM*	13%
O=C(Nc1ccccc1Br)c1ccc2nccnc2c1	0%	3.2µM*	x	6.7µM*	2µM*	x
Cc1cccc(NC(=O)CN2C(=O)N/C(=C\c3ccc(N4CCOCC4)cc3)C2=O)c1	u	u	3%	3µM*	u	11µM*
COc1ccc(CCN(C)C(=O)CCc2nnc(-c3ccccc3)o2)cc1OC	u	4.5µM*	-2%	19µM*	3.2µM*	x
CC(=O)c1ccc(OC(=O)COc2ccccc2)cc1	24%	1%	x	21µM*	0%	x
O=C(COc1ccccc1)NCC(=O)Nc1cccc(S(=O)(=O)NC2=NCCC2)c1	11%	-5%	1%	-7%	-1%	6%
CCC(=O)Nc1cccc(C(=O)OCC(=O)c2ccccc2Cl)c1	u	3.2µM*	-1%	7.6µM*	u	26%
CC(=O)c1cccc(NC(=O)c2sc3nc4c(cc3c2N)CCCC4)c1	x	x	x	0.54µM*	x	17%
O=C(CSc1nnc(-c2ccccc2F)o1)N1CCNC1=O	u	2.5µM*	x	13µM*	3.2µM*	x
Cc1cccc(NC(=O)c2ccc(-c3ccccc3)s2)c1	x	x	x	2.4µM*	x	u
CCn1c(-c2ccccc2)csc1=Nc1ccc(O)cc1	u	2.8µM*	-2%	8.5µM*	2.2µM*	u
Cn1c(=O)n(C)c2cc(NC(=O)COc3ccc(Cl)cc3)ccc21	0%	0%	-1%	-6%	0%	-41%
O=C(Nc1ccc(N2CCCCC2)cc1)c1cccnc1	9.2µM*	u	-1%	21µM*	u	22µM*
O=C1/C(=C/c2ccccc2)Nc2ccccc21	-1%	-3%	-8%	4.3µM*	2%	-24%
CN1CCN(S(=O)(=O)c2ccc(NC(=O)c3ccc(Br)s3)cc2)CC1	4%	-3%	2%	-1%	-6%	12%
COC(=O)c1cccc(OC(N)=O)c1	0%	-1%	10%	-1%	-2%	-1%
SMILES	ELG1 genotoxic	NPC1 promoter act	Luc counter	FLuc counter	Rab9 prom act	SMN2 splice up
Clc1c(-c2nnc3n2CCC3)sc2ccccc12	23%	-1%	-1%	21µM*	2%	8%
Cc1cc(C)c2cc(C(=O)Nc3ccc4c(c3)OCO4)[nH]c2c1	0%	2%	x	u	12%	x
C=CCn1c(C)cc(C(=O)Cn2nc(C(=O)O)c3ccccc3c2=O)c1C	u	u	-2%	0.48µM*	u	11µM*
CC(C)(C)c1ccc(OCC(=O)Nc2ccc(C(=O)OC3CCCCC3)cc2)cc1	x	x	x	-3%	x	-3%
Cc1ccnc(NC(=O)c2ccc3c(c2)S(=O)(=O)c2ccccc2C3=O)c1	7%	u	x	15µM*	24%	x
O=C(Nc1nc(-c2ccccc2)cs1)c1ccc(N2CCOCC2)c([N+](=O)[O-])c1	-14%	-27%	4%	u	-27%	-105%
CCOc1ccc(C(=O)N(Cc2ccccc2)c2cccc(C)c2)cc1OC	u	7%	x	u	-10%	x
COc1cc(/C=N/Nc2ccc(F)cc2F)cc(OC)c1O	10%	2%	-2%	17µM*	2%	-10%
Cc1ccc(NCc2ccc(C)s2)cc1	13%	18%	x	21µM*	18%	x
CCSc1ncc(Cl)c(C(=O)Nc2nc3ccc(Cl)cc3s2)n1	x	x	x	u	x	3%
O=C(/C=C/c1ccco1)Nc1nc(-c2ccc(F)c(F)c2)cs1	-10%	4%	x	u	2%	x
Cc1nn(C)c(C)c1C(C)NC(=O)c1cc(COc2ccc(F)c(F)c2)on1 (configuration not stated)	15%	u	x	21µM*	u	x
COc1ccc(OCC(=O)Nc2ccccc2C(=O)OCc2cc(=O)n3nc(C)sc3n2)cc1	x	x	x	-15%	x	x
COc1ccc(NC(=S)N(CCN2CCOCC2)Cc2cc3cc4c(cc3[nH]c2=O)OCCO4)cc1	3%	-7%	1%	3%	-2%	x
CCOc1ccccc1OCC(=O)Nc1cccc(S(=O)(=O)N2CCCCCC2)c1	-1%	7%	x	1%	0%	x
Cc1ccnc(NCc2ccc(Br)cc2)c1	0%	22%	x	u	12%	x
Cc1noc(C)c1COc1ccccc1C(=O)NCc1ccco1	3%	0%	x	-2%	-2%	x
COc1ccc(CCNC(=O)NCc2noc3ccccc23)c(OC)c1	x	x	x	-7%	x	x
C[C@H]1Cc2c(COc3ccccc3)nc3c(c2CO1)CN(C(=O)c1cccnc1)CC3	x	x	-1%[7.66 µM]	x	x	0%[9.22 µM]
Cc1nc2ccc(NC(=O)CS(=O)(=O)c3ccccc3)cc2s1	u	u	x	15µM*	u	x
O=C(Nc1ccc(C(=O)Oc2ccccc2)c(O)c1)c1ccccc1	1%	11%	-4%	u	28%	-16%
